Values joined by “and” are separate entries in the source; they are usually repeats but may differ in a detail not shown here. Identical values can stand only once. Results filed as inconclusive are left out. A number with no mark means an inactive call. Active and inactive are the calls of the source. Calls follow the shape of the dose curve; as a rule, active = well fitted cell-killing curve with a large enough effect; inconclusive = small, poorly fitted or top-dose-only effect, or effect the other way; inactive = no such curve, though single readings can be large or run the other way.

A short description of this assay: Viability qHTS for spleen associated tyrosine kinase inhibitor (SYKi) drug resistant MV4-11 cells (AID 1963824). Also: nearly all actives have a fitted effect of over 35% in size. Summed up:
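SYK inhibitor-resistant MV4-11 AML cells, 500 per well, added to predispensed compounds and incubated 72 hr at 37 C, 5% CO2. Viability measured by CellTiter-Glo luminescence after 10 min at room temperature.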
Potency is read from the fitted curve at half-maximal effect.

`C/C=C/C=C/C(=O)O[C@@H]1C=C2COC(=O)[C@]2(O)[C@@]2(C)CCCC(C)(C)[C@H]12`: the Potency was 16.1 µM (active).

As to `CCS(=O)(=O)N(Cc1cccnc1)c1cccc(-c2ccc(C#N)cc2)c1`, the Potency is 20.6 µM (active).

With `NCCCNc1ccc(Nc2nccc(Nc3cc(C4CC4)[nH]n3)n2)cc1`, the Potency is 0.164 µM (active).

In the case of `Cc1nc2cc(C(=O)NCc3ccccn3)nn2c(C)c1Cc1cccc(Cl)c1`, the Potency was 20.6 µM (active).

For `CC/C=C\[C@H](O)[C@H](O)C1=C(C)C(=O)[C@]2(O1)C(=O)N[C@@](O)(C(=O)c1ccccc1)[C@@H]2O`, the Potency entry was “inactive”.

On to `O=C(C(c1ccccc1)c1ccccc1)N1CCN(CC(O)COc2cccc3ncccc23)CC1` (centres undefined), for which the Potency was 10.3 µM (active) and 11.8 µM (active).

For `COC1C2=C(COC2=O)C2(C)CCCC(C)(CO)C2C1OC(=O)c1ccccc1` (centres undefined), the Potency result is “inactive”.

Regarding `CC(C)(CO)c1cc2cc(NC(=O)C3(c4ccc5c(c4)OC(F)(F)O5)CC3)c(F)cc2n1CC(O)CO` (centres undefined), the Potency was 16.4 µM (active).

Take `CC(C)S(=O)(=O)NC[C@H](C)c1ccc(-c2ccc(CCNS(C)(=O)=O)cc2)cc1`: the Potency is 2.31 µM (active).

As for `CC(=O)OC1CC2C3(C)CCC(OC(=O)CC(=O)O)C(C)(C)C3CCC2(C)C2(C)CCC(C3(C)CCC(=O)O3)C12` (centres undefined), the Potency was 6.32 µM (active).

In the case of `CS(=O)(=O)c1ccc(-c2cn3ccccc3n2)cc1`, the Potency entry was “inactive”.

For the compound `CCn1c(-c2nonc2N)nc2cncc(C(=O)N3CC[C@H](N)C3)c21`, the Potency was 8.2 µM (active).

For `CCC/C=C/C(=O)O[C@H]1CC(C)(C)CC2[C@]13[C@H](O)O[C@@]21CCC2[C@@]4(C)CC[C@H](O[C@@H]5O[C@H](C(=O)O)[C@@H](O)[C@H](O[C@@H]6O[C@H](CO)[C@H](O)[C@H](O)[C@H]6O[C@@H]6O[C@@H](C)[C@H](O)[C@@H](O)[C@H]6O[C@@H]6OC[C@](O)(CO)[C@H]6O)[C@H]5O[C@@H]5O[C@H](CO)[C@H](O)[C@H](O)[C@H]5O)C(C)(C)C4CC[C@@]2(C)[C@]1(C)C[C@H]3OC(C)=O` (some centres undefined), the viability, % of control was 66.3% [at 9.25 µM].

Take `OC1COC(OCC2OC(OCCc3ccccc3)C(O)C(O)C2O)C(O)C1O` (centres undefined): the Potency entry was “inactive”.

For the compound `CN(C)CCNC(=O)c1cccn2c(=O)c3cc4ccccc4cc3nc12`, the Potency is 0.422 µM (active).

Regarding `CC1=C2C[C@H]3O[C@@]3(C)CCC3O[C@@]3(C)C[C@@]2(O)OC1=O` (some centres undefined), the Potency entry is “inactive”.

Take `CC(C)=CCC/C(C)=C/CO[C@@H]1O[C@H](CO[C@@H]2O[C@@H](CO)[C@H](O)[C@H]2O)[C@@H](O)[C@H](O)[C@H]1O`: the Potency result was “inactive”.

`C/C1=C\[C@@H](C)C[C@@H](C)[C@@H](Cc2cnco2)OC(=O)/C(C)=C/[C@@H](C)C[C@@H](C)[C@@H](Cc2cnco2)OC1=O`: the Potency is 0.502 µM (active).

Take `C=C1C(=O)O[C@@H]2[C@H]1CC[C@H](C)[C@]1(CCC(=O)O1)C2(C)O` (some centres undefined): the Potency was 6.51 µM (active).

On to `CCc1ccc(N(CC(C)C)S(=O)(=O)c2ccc(OCC3CCOCC3)c(CO)c2)cc1`, for which the Potency is 18.6 µM (active).

Take `CC(C)[C@H]1CCC(CO)=C[C@@H]1/C=C(\CO)C(=O)O`: the Potency entry was “inactive”.

Consider `COC1CC(O[C@H]2CC[C@@]3(C)C(=CC[C@]4(O)C3[C@H](OC(C)=O)[C@@H](OC(=O)c3ccccc3)[C@]3(C)[C@@H](C(C)=O)CC[C@@]34O)C2)OC(C)C1OC1CC(OC)C(OC2CC(OC)C(OC3OC(C)C(OC4OC(CO)C(O)C(O)C4O)C(OC)C3O)C(C)O2)C(C)O1` (some centres undefined), for which the viability, % of control is 66.2% [at 9.25 µM].

`COc1ccc(CCC(=O)O)c(O[C@@H]2O[C@H](CO)[C@@H](O)[C@H](O)[C@H]2O)c1`: the Potency result was “inactive”.

In the case of `CN(C)CC(c1ccc(O)cc1)C1(O)CCCCC1` (centres undefined), the Potency entry was “inactive”.

Consider `CS(=O)(=O)c1ccc([C@H](CC2CCCC2)C(=O)Nc2nccs2)cc1`, for which the Potency was 13 µM (active).

Take `CS(=O)(=O)Nc1ccc2oc3c(OC(F)F)ccc(C(=O)Nc4c(Cl)cncc4Cl)c3c2c1`: the Potency is 23.1 µM (active).

In the case of `COc1cc2occc2c(O[C@@H]2O[C@H](CO)[C@@H](O)[C@H](O)[C@H]2O)c1CCC(=O)O`, the Potency result is “inactive”.

Consider `CC(Oc1ccc2[nH]nc(/C=C/c3cnn(CCO)c3)c2c1)c1c(Cl)cncc1Cl` (centres undefined), for which the Potency was 0.0116 µM (active).

Turning to `CCCCCCCOc1cc2c(cc1/C(C)=C/c1ccc(C(=O)O)cc1)C(C)(C)CCS2(=O)=O`, the Potency is 11.6 µM (active).

(Values after PubChem BioAssay (NCATS).)
